Results taken from PubChem BioAssay AID2330 (Broad Institute, 2010).
Hit rate of the full screen: of about 37,000 compounds, about 2,800 (7.6%) were called active. Not shown: some 1% with an inconclusive outcome. No stated cut-off is given here; in the data, active means inhibition above about 80%; inconclusive means no clear call, values can overlap the other calls; inactive means below that. The entries come from a sample that favours actives as a whole.

Assay: NOMO-1 AML cell viability reduction, primary screen, STK33 inhibitor project, CellTiter-Glo luminescence (AID 2330)
Settings: NOMO-1 AML viability, 72 h, active compounds read high, concentration not given here

Structure (SMILES)	inhibition
C[C@@H]1CN([C@H](C)CO)C(=O)c2cc(NC(=O)Nc3ccccc3)ccc2O[C@@H]1CN(C)Cc1ccc(Cl)c(Cl)c1	88.9% (active)
C[C@@H]1CN([C@@H](C)CO)C(=O)c2cccc(NC(=O)c3ccc(-c4nccs4)cc3)c2O[C@H]1CN(C)C(=O)Nc1ccccc1	-9.67% (inactive)
C[C@@H]1CN([C@@H](C)CO)C(=O)c2cc(NC(=O)Nc3cccc4ccccc34)ccc2O[C@H]1CN(C)Cc1ccc(Cl)c(Cl)c1	94% (active)
O=C(c1ccccc1Br)N1CCN(c2ccc([N+](=O)[O-])c(NCc3cccnc3)c2)CC1	40.2% (inactive)
CCCc1nc2c(C)cc(-c3nc4ccccc4n3C)cc2n1Cc1ccc(-c2ccccc2C(=O)O)cc1	0.908% (inactive)
C[C@@H]1CN([C@@H](C)CO)C(=O)c2cccc(NC(=O)Nc3ccc(C(F)(F)F)cc3)c2O[C@@H]1CN(C)S(=O)(=O)c1cccs1	96.7% (active)
C[C@@H]1CN([C@@H](C)CO)C(=O)Cc2cc(NC(=O)Cn3cnnn3)ccc2O[C@@H]1CN(C)S(=O)(=O)c1cn(C)cn1	-10.4% (inactive)
COc1ccc(C(=O)CCC(=O)Nc2cccnc2)c(OC)c1	1.52% (inactive)
C[C@@H]1CN([C@@H](C)CO)C(=O)c2cc(NC(=O)Nc3ccc4c(c3)OCO4)ccc2O[C@@H]1CN(C)Cc1ccc(Oc2ccccc2)cc1	66% (inactive)
C[C@@H]1CN([C@@H](C)CO)C(=O)c2cccc(NC(=O)c3ccncc3)c2O[C@@H]1CN(C)CC1CC1	4.97% (inactive)
CC(C)NC(=O)Nc1cccc2c1O[C@H](CN(C)S(=O)(=O)c1cccs1)[C@@H](C)CN([C@H](C)CO)C2=O	-9.32% (inactive)
C[C@H](CO)N1C[C@H](C)[C@@H](CN(C)S(=O)(=O)c2ccc(Cl)cc2)Oc2ccc(NS(=O)(=O)c3cn(C)cn3)cc2C1=O	13.1% (inactive)
Cc1noc(C)c1S(=O)(=O)Nc1ccc2c(c1)C(=O)N([C@@H](C)CO)C[C@H](C)[C@H](CN(C)Cc1ccc(C(=O)Nc3ccccc3N)cc1)O2	104% (active)
NC(CC(=O)Nc1ccc(Cl)cc1)C(=O)O (centres undefined)	16.1% (inactive)
C[C@H](CO)N1C[C@H](C)[C@@H](CN(C)Cc2ccc3c(c2)OCO3)Oc2c(NC(=O)C3CCOCC3)cccc2C1=O	20.1% (inactive)
COc1ccc2nc3c(nc2c1)C(=O)c1ccccc1C3=O	29.2% (inactive)
C[C@H]1CN([C@@H](C)CO)C(=O)c2cccc(NC(=O)NC3CCCCC3)c2O[C@H]1CN(C)CC1CCCCC1	15.4% (inactive)
C[C@H](CO)N1C[C@H](C)[C@@H](CN(C)Cc2ccc(Cl)c(Cl)c2)Oc2c(NC(=O)Nc3ccccc3)cccc2C1=O	59.3% (inactive)
COC(=O)c1ccccc1NC(=O)CN(c1ccc2c(c1)OCCO2)S(C)(=O)=O	-1.24% (inactive)
Cc1cc(Cl)ccc1NC(=O)CN(c1ccc(Cl)c(Cl)c1)S(C)(=O)=O	16% (inactive)
Cc1c(Cl)cccc1NC(=O)Cn1cc(C(=O)c2cccs2)c2ccccc21	88.1% (active)
C[C@H]1CN([C@@H](C)CO)C(=O)Cc2cc(NC(=O)Nc3ccc4c(c3)OCO4)ccc2O[C@H]1CN(C)CC1CC1	11.8% (inactive)

Structure (SMILES)	inhibition
C[C@@H]1CN([C@H](C)CO)C(=O)Cc2cc(NC(=O)Nc3ccccc3)ccc2O[C@H]1CN(C)Cc1ccc(Cl)c(Cl)c1	30.1% (inactive)
COc1cccc2cc(C(=O)Nc3sc4c(c3C(N)=O)CCCCC4)c(=O)oc12	6.77% (inactive)
COc1ccc(S(=O)(=O)Nc2cccc3c2O[C@@H](CN(C)S(=O)(=O)c2c(C)noc2C)[C@@H](C)CN([C@H](C)CO)C3=O)cc1	0.67% (inactive)
C[C@H](CO)N1C[C@H](C)[C@H](CN(C)S(C)(=O)=O)Oc2c(NC(=O)c3ccc(-c4nccs4)cc3)cccc2C1=O	1.84% (inactive)
Cc1ccc(S(=O)(=O)Nc2cccc3c2O[C@@H](CN(C)S(=O)(=O)c2ccc(C)cc2)[C@H](C)CN([C@@H](C)CO)C3=O)cc1	4.36% (inactive)
Cc1noc(C)c1NC(=O)Nc1ccc2c(c1)C(=O)N([C@H](C)CO)C[C@@H](C)[C@@H](CN(C)Cc1ccccc1)O2	-0.997% (inactive)
CN(C)c1nc(SCCO)nc(N(C)C)n1	33.8% (inactive)
Cc1ccc(S(=O)(=O)Nc2ccc3c(c2)C(=O)N([C@@H](C)CO)C[C@@H](C)[C@H](CN(C)Cc2ccc(C(F)(F)F)cc2)O3)cc1	118% (active)
COc1ccc(CNC(=O)c2c(C)oc3c2cc(OC(C)=O)c2ccccc23)cc1	43% (inactive)
C[C@H](CO)N1C[C@H](C)[C@H](CN(C)Cc2ccc(C(F)(F)F)cc2)Oc2ccc(N(C)C)cc2CC1=O	14.9% (inactive)
O=c1cc(CSc2nnnn2-c2ccccc2)[nH]c(=S)[nH]1	33.9% (inactive)
CC(C)NC(=O)Nc1cccc2c1O[C@H](CN(C)CC1CCCCC1)[C@H](C)CN([C@H](C)CO)C2=O	7.14% (inactive)
CC(=O)Nc1ccc(Nc2c3c4c(cccc4[nH]c2=O)C(=O)c2ccccc2-3)cc1	115% (active)
CC(C)c1ccc(OCC(O)Cn2cnc3ccccc32)cc1 (centres undefined)	52% (inactive)
O=C(Nc1ccc(C23CC4CC(CC(C4)C2)C3)cc1)c1cccs1	1.68% (inactive)
COc1ccc(S(=O)(=O)Nc2ccc3c(c2)CC(=O)N([C@H](C)CO)C[C@@H](C)[C@@H](CN(C)C(=O)Nc2cccc4ccccc24)O3)cc1	-1.33% (inactive)
COC(=O)Nc1nc2ccc(Sc3ccccc3)cc2[nH]1	114% (active)
O=C1C2=C(Nc3ccccc3S(=O)(=O)C2c2ccc(Cl)cc2)c2ccccc21 (centres undefined)	121% (active)
C[C@H](CO)N1C[C@H](C)[C@@H](CN(C)Cc2ccc3c(c2)OCO3)Oc2ccc(NC(=O)Nc3ccc(F)cc3)cc2C1=O	-1.77% (inactive)
Cc1noc(C)c1NC(=O)N(C)C[C@@H]1Oc2ccc(NC(=O)Nc3ccc(C(F)(F)F)cc3)cc2C(=O)N([C@H](C)CO)C[C@@H]1C	7.38% (inactive)
C=CCNc1nc(C)nc(OC)n1	-5.74% (inactive)
Cc1noc(C)c1NC(=O)Nc1cccc2c1O[C@H](CN(C)C(=O)Nc1ccccc1)[C@@H](C)CN([C@H](C)CO)C2=O	30.8% (inactive)

Structure (SMILES)	inhibition
O=C(CSc1nnc(-c2ccccc2Cl)n1-c1ccccc1)Nc1ccc([N+](=O)[O-])cc1	18.6% (inactive)
Cc1cc(C(=O)Nc2cccc3c2O[C@@H](CN(C)Cc2ccc(C(=O)O)cc2)[C@H](C)CN([C@@H](C)CO)C3=O)n(C)n1	0.233% (inactive)
C[C@@H]1CN([C@H](C)CO)C(=O)c2cccc(NC(=O)Nc3cccc4ccccc34)c2O[C@@H]1CN(C)C(=O)Nc1cccc2ccccc12	10.3% (inactive)
COc1ccc(NC(=O)N(C)C[C@@H]2OCCCC[C@@H](C)Oc3ccc(NC(=O)NC4CCCCC4)cc3C(=O)N([C@H](C)CO)C[C@@H]2C)cc1	-2.15% (inactive)
CC(Sc1nc2ccccc2[nH]1)c1nc2ccccc2[nH]1 (centres undefined)	4.08% (inactive)
C[C@H](CO)N1C[C@H](C)[C@H](CN(C)C(=O)Nc2ccc(C(F)(F)F)cc2)Oc2ccc(NS(C)(=O)=O)cc2CC1=O	-2.28% (inactive)
C[C@@H]1CN([C@@H](C)CO)C(=O)c2cccc(NC(=O)NC3CCCCC3)c2O[C@@H]1CN(C)CC1CCCCC1	15.8% (inactive)
Oc1ccc(CN2CCCC2)c2cccnc12	141% (active)
O=C(Cn1cnc([N+](=O)[O-])n1)Nc1c(Cl)cccc1Cl	-1.21% (inactive)
N#Cc1c(SCC(=O)Nc2ccccc2)ncc2cc3ccccc3nc12	110% (active)
COc1ccc(OC)c(S(=O)(=O)N(C)CC(=O)Nc2cccc(Cl)c2C)c1	-0.499% (inactive)
C[C@@H]1CC[C@]2(C)[C@H](CC[C@@H](O)[C@]2(C)O)[C@@]1(C)CC(=O)c1ccoc1	9.78% (inactive)
CC(C)CC(C(=O)Nc1cccc([N+](=O)[O-])c1)N1C(=O)c2ccccc2C1=O (centres undefined)	26.9% (inactive)
C[C@@H]1CN([C@@H](C)CO)C(=O)c2cc(NS(=O)(=O)c3ccccc3)ccc2O[C@H]1CN(C)CC1CCCCC1	-8.05% (inactive)
C[C@H]1CN([C@@H](C)CO)C(=O)Cc2cc(NC(=O)C3CC3)ccc2O[C@H]1CN(C)S(=O)(=O)c1ccc(Cl)cc1	125% (active)
Cc1ccc(OCC(=O)Nc2cccc(NC(=O)c3ccco3)c2)cc1C	30.6% (inactive)
Cc1ccc(NC(=O)C2C3C=CC(C3)C2C(=O)O)cc1 (centres undefined)	-5.27% (inactive)
COc1cccc2cc(C(=O)C3C(=O)C(=O)N(CCN4CCOCC4)C3c3ccc(F)cc3)oc12 (centres undefined)	-8.3% (inactive)
CC(=O)Oc1ccc(N(C(C)=O)S(=O)(=O)c2ccc(Cl)cc2)cc1	42.4% (inactive)
C[C@@H]1CN([C@H](C)CO)C(=O)c2cccc(NC(=O)c3nc4ccccc4s3)c2O[C@H]1CN(C)Cc1ccccc1	96.6% (active)
